The term inhibition denotes the drop in the measured response relative to a control, in per cent.

Values without a mark were called inactive. How the calls were made is not given here.

The values that follow come from PubChem BioAssay.

The target in the assay is Pantothenate synthetase (Mycobacterium tuberculosis (strain ATCC 25618 / H37Rv)) (UniProt P9WIL5). The experiment in a line: Recombinant Mtb pantothenate synthetase (PanC) inhibitors, coupled enzyme, confirmatory (AID 375).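 Further: 0% = full reaction with vehicle and 100% = no enzyme background.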 As to conditions: coupled enzyme assay; at 10 µM, hits give high values.
Sequence of Pantothenate synthetase (Mycobacterium tuberculosis (strain ATCC 25618 / H37Rv)) (P9WIL5 whole entry, looked up): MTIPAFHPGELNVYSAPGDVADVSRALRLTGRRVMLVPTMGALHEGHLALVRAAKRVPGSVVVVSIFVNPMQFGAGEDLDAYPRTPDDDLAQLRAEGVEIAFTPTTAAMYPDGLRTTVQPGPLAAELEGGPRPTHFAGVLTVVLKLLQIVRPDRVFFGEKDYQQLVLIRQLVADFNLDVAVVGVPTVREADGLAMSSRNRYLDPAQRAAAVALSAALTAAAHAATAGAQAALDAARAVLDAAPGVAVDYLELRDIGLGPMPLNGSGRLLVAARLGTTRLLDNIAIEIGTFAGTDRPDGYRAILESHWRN
Consider `CCOc1ccc(OCc2ccc(C(=O)Nc3cccc(C)n3)o2)cc1`, for which the inhibition was 7%.
With `COc1ccc(CNC(=O)c2ccc(CN3CCOCC3)cc2)cc1` the figure was 8%; with `Cc1c(C(=O)O)oc2ccc(S(=O)(=O)NCCC3=CCCCC3)cc12`, 2%.
With `COc1ccc(C2C(C(=O)NCCN3CCOCC3)c3ccccc3C(=O)N2C2CCCCC2)cc1` (stereo not given) the figure was 0%.
Turning to `CC1(C)Cc2c(sc3c2C2=NCCN2C=N3)CS1`, the inhibition was 3%.
Turning to `Cc1cc2n(n1)C(c1ccccc1)Nc1ccccc1-2` (stereo not given), the inhibition is 7%.
With `c1cncc(-c2nnc(-c3ccco3)o2)c1` the figure was 4%.
With `CCCCn1c(CN(C)Cc2ccccc2)nc2c1c(=O)n(C)c(=O)n2C` the figure was 0%; with `CCOc1ccccc1NC(=O)C1CCCN(S(=O)(=O)c2cccc3cccnc23)C1` (stereo not given), 6%; with `O=S(=O)(c1ccc(Br)s1)N1CCCCC1`, 0%.
`CCN(CC)S(=O)(=O)c1ccc2oc(C(=O)O)c(C)c2c1`: the inhibition was 0%.
With `CCCS(=O)(=O)N1CCC(C(=O)N2CCCC2)CC1` the figure was 7%.
For the molecule `CC(C)[C@H](NC(=O)NCc1ccc(Cl)cc1)C(=O)O`, the inhibition was 0%.
For `COc1ccc(CCN2C(=O)C3C4C=CC(C4)C3C2=O)cc1OC` (stereo not given) the value was 0%; for `CC1(C)NC(=O)N(CCOc2cccc(Cl)c2Cl)C1=O`, 0%.
Consider `c1ccc(-c2nc3cnccn3c2Nc2ccc3c(c2)OCCO3)cc1`, for which the inhibition was 0%.
With `COCCCN1C(=O)C(=O)/C(=C(/O)c2ccc(OC)cc2)C1c1ccc(O)c(OC)c1` (stereo not given) the figure was 0%; with `Cc1cc(NC(=O)COc2cccc(C)c2C)no1`, 0%.
For the molecule `CC1(C)CC2CC(C)(CN2S(=O)(=O)c2ccc(N)cc2)C1` (stereo not given), the inhibition is 0%.
On to `COc1cccc(C(c2nnnn2Cc2ccccc2)N2CCN(C(=O)c3ccco3)CC2)c1OC` (stereo not given), for which the inhibition was 4%.
For `CC(=O)Nc1ccc(NS(=O)(=O)C(F)(F)F)cc1` the value was 0%.
With `CCC(=O)Oc1ccc(/C(CC)=C(\CC)c2ccc(OC(=O)CC)cc2)cc1`, the inhibition was 0%.
For `Cc1ccc(CS(=O)(=O)Cc2ccc(C(=O)NCc3ccccn3)o2)cc1` the value was 0%; for `COc1cccc2cc(C(=O)C3=C(O)C(=O)N(CCCN4CCOCC4)C3c3ccncc3)oc12` (stereo not given), 0%; for `Cc1nn(C)c(C)c1NC(=O)CSc1nc(Cc2ccccc2)nc2c1cnn2-c1ccccc1`, 2%.
With `Cn1c(-c2ccc(F)cc2)cnc1NCc1ccccc1` the figure was 0%; with `CC(CCc1ccccc1)NC(=O)c1ccc(Br)o1` (stereo not given), 0%; with `O=S(=O)(NC1=NCCC1)c1cccs1`, 0%.
For `COc1ccc(CCn2c(-c3ccco3)nc3ccccc3c2=O)cc1OC` the value was 0%; for `CCc1cc(=O)oc2cc(OC(C)=O)cc(OC(C)=O)c12`, 0%.
As to `Cc1cc(C)c(C#N)c(SCc2ccc(C#N)cc2)n1`, the inhibition was 0%.
For `O=S(=O)(Nc1nc2ccccc2nc1NCc1ccco1)c1cccs1`, the inhibition was 2%.
As to `O=C(CCn1nc(-c2ccccc2)ccc1=O)N1CCCC1`, the inhibition is 0%.
With `Cc1nn(-c2ccc(F)cc2)c2nc(N)c(C#N)c(-c3cccs3)c12` the figure was 6%; with `CCOc1ccc(-c2nc(C#N)c(N3CCCCCC3)o2)cc1`, 4%; with `COc1ccc(S(=O)(=O)N(C)c2ccc(C(=O)N3CCOCC3)cc2)cc1`, 0%.
In the case of `Cc1sc2nc(SCC(=O)Nc3c(C)n(C)n(-c4ccccc4)c3=O)n(C)c(=O)c2c1C`, the inhibition is 0%.
For `CCOc1ccccc1NC(=O)CSc1nnc2c(CC)c(C)nc(N)n12` the value was 0%.
With `CC(C)(C)c1ccc(OCC(=O)O)cc1` the figure was 1%.
With `OCCn1c(-c2ccc3c(c2)OCO3)csc1=Nc1ccccc1` the figure was 1%.
